Among the data in publication PMC7862700, “An all-to-all approach to the identification of sequence-specific readers for epigenetic DNA modifications on cytosine” are binding signal values, retold here.

What all share (test): DAPPL (digital affinity profiling via proximity ligation, sequencing); 10 mM Tris-HCl pH 7.5, 50 mM NaCl, 1 mM DTT, 4% glycerol, room temperature, 30 min; GST-TFs on glutathione beads, 16-mer random dsDNA library, 0.1% formaldehyde crosslink after washing; high values mean tight binding
Holding throughout (conditions): protein: recombinant; tags: N-terminal GST; dsDNA, one strand shown

One test has as its target T1, FLI1 (Homo sapiens, UniProt Q01543 1-452).
T1 sequence: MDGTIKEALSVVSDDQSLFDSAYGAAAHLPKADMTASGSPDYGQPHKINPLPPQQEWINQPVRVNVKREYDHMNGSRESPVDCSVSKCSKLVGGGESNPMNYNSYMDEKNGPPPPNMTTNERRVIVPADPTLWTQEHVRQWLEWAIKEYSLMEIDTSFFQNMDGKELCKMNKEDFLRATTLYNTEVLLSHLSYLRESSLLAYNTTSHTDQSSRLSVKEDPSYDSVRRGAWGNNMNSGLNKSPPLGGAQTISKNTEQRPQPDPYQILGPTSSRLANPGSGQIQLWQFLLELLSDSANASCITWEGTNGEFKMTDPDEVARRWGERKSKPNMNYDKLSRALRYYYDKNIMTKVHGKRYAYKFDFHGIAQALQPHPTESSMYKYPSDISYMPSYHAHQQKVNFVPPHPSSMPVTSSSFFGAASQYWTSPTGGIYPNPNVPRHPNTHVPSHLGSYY
In outline:
(§1)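 Binding signal is given per hexamer as its read frequency for a factor divided by its frequency in the tag-only sample. GST-fused human transcription factors were expressed in yeast, captured on glutathione beads, barcoded with DNA and pooled with that sample, then incubated with 200 nmole of a 16-mer random double-stranded DNA library in Tris/NaCl/DTT/glycerol buffer for 30 min at room temperature. The pools were then washed, crosslinked, proximity-ligated, amplified by PCR and sequenced on an Illumina NextSeq500.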

In a further test the target is T2, ELK1 (Homo sapiens, UniProt P19419 1-428).
T2 sequence: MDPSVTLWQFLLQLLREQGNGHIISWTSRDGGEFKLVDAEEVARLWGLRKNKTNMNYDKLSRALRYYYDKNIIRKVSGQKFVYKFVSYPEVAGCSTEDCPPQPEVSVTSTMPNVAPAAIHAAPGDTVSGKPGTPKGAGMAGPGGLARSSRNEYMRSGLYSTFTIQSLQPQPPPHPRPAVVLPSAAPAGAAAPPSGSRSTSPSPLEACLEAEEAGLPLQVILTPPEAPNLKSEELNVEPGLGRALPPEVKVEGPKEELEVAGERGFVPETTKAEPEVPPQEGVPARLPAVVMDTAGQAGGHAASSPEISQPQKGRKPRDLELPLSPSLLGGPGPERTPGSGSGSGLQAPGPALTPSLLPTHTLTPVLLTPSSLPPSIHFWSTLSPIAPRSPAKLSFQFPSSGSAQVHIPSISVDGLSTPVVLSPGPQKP
In outline:
as §1

The next test deals with T3, GABPA (Homo sapiens, UniProt Q06546 1-454).
T3 sequence: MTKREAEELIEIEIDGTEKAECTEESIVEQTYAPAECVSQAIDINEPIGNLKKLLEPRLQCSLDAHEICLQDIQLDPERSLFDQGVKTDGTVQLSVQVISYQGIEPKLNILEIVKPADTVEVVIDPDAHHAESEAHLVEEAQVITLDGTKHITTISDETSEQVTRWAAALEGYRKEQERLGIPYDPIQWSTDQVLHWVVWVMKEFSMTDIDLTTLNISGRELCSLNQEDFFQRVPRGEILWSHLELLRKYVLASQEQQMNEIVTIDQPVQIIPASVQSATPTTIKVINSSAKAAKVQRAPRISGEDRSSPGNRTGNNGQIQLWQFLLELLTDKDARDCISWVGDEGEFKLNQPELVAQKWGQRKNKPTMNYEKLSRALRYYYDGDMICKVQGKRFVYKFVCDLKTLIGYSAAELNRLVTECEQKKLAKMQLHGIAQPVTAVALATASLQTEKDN
In outline:
as §1

The target of another test is T4, ERG (Homo sapiens, UniProt P11308 1-479).
T4 sequence: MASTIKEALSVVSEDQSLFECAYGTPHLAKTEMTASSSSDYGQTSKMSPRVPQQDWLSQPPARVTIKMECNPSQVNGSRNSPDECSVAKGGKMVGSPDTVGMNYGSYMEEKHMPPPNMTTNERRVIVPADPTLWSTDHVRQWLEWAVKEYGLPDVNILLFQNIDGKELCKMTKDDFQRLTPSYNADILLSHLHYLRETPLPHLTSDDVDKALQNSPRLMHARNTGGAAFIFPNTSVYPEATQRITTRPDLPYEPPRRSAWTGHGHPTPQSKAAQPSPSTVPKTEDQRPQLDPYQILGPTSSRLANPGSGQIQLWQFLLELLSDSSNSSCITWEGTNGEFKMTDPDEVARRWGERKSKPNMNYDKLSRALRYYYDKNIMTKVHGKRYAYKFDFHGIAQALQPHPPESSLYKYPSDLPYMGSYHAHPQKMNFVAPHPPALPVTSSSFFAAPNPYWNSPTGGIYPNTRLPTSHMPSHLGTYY
In a few lines:
as §1

The next test deals with ELF1 (Homo sapiens, UniProt P32519 1-619). In a few lines:
as §1

The next test concerns the target T5, EHF (Homo sapiens, UniProt Q9NZC4 1-300).
T5 sequence: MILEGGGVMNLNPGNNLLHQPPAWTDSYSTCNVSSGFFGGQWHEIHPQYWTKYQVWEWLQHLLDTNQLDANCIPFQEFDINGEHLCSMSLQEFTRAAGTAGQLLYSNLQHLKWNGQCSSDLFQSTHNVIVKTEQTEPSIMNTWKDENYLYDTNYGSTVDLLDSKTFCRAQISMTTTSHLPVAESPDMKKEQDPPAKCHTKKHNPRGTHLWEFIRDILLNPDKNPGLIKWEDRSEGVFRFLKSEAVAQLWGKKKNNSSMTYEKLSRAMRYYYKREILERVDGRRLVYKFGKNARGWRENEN
In outline:
as §1

In another test the target is SPI1 (Homo sapiens, UniProt P17947 1-270). In outline: as §1
Another test has as its target SPIB (Homo sapiens, UniProt Q01892 1-262). In a few lines: as §1
Another test has as its target T6, ELK3 (Homo sapiens, UniProt P41970 1-407).
T6 sequence: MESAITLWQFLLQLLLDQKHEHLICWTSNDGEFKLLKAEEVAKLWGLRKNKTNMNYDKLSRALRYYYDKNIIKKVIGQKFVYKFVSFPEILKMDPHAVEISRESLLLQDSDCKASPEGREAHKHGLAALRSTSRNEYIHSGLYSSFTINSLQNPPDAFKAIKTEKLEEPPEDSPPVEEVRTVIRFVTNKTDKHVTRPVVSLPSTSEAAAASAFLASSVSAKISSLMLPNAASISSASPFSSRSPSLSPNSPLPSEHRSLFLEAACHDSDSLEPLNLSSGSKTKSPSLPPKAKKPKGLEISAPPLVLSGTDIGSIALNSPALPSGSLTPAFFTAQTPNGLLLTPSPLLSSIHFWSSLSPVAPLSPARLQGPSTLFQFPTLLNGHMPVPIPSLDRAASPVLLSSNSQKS
In a few lines:
as §1

The next test has as its target T7, FEV (Homo sapiens, UniProt Q99581 1-238).
T7 sequence: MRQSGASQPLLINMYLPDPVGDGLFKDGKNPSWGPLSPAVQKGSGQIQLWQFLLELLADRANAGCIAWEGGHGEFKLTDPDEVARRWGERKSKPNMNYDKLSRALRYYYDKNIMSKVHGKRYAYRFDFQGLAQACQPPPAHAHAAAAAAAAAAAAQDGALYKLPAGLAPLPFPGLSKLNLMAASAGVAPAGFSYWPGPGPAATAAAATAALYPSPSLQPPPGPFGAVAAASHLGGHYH
In a few lines:
as §1

The next test has as its target ETV5 (Homo sapiens, UniProt P41161 1-510). In outline:
as §1

Another test deals with T8, SPIC (Homo sapiens, UniProt Q8N5J4 1-248).
T8 sequence: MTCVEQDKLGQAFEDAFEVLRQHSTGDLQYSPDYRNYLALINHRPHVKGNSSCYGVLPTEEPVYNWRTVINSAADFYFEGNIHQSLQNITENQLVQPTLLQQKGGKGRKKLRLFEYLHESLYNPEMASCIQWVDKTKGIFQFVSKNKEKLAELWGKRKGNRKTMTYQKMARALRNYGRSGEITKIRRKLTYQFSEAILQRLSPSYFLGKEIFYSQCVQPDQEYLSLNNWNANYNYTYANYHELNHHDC
In outline:
as §1

Another test concerns the target ELF4 (Homo sapiens, UniProt Q99607 1-663). In outline: as §1
The target of a further test is T9, ELK4 (Homo sapiens, UniProt P28324-2 1-405).
T9 sequence: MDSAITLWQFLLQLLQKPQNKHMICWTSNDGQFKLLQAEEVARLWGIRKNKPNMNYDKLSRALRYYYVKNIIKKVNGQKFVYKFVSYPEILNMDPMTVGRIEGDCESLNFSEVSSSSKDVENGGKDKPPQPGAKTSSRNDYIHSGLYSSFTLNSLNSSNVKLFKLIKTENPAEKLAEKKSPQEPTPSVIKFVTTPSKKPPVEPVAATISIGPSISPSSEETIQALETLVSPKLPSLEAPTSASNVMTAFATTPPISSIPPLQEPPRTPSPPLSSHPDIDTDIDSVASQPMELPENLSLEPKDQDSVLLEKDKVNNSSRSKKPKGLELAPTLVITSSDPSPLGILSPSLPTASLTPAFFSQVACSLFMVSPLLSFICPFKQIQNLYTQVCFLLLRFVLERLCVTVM
In outline: as §1

For a further test, the target named is T10, ELF3 (Homo sapiens, UniProt P78545 1-371).
T10 sequence: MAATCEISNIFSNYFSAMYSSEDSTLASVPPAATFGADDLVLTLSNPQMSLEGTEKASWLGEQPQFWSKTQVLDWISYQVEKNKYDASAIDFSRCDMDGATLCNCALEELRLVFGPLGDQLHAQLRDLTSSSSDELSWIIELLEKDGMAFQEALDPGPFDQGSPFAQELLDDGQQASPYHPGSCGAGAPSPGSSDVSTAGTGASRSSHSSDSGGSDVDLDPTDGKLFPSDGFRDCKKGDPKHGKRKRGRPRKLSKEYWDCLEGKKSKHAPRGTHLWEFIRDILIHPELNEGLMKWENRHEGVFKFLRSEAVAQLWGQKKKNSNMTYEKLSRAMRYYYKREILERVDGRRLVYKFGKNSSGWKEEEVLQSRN
In outline: as §1

The target of the next test is CRX (Homo sapiens, UniProt O43186 1-299). In a few lines: as §1
The next test concerns the target ETV1 (Homo sapiens, UniProt P50549 1-477). In outline: as §1

SPIB, sequence (Q01892 whole entry): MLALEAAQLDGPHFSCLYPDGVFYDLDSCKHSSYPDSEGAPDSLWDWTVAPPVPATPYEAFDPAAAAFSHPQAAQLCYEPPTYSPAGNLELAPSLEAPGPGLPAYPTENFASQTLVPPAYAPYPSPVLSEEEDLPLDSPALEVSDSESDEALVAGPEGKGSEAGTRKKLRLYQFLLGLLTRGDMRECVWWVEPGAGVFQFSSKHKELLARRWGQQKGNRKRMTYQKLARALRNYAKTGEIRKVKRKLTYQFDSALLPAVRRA
ETV1, sequence (P50549 whole entry): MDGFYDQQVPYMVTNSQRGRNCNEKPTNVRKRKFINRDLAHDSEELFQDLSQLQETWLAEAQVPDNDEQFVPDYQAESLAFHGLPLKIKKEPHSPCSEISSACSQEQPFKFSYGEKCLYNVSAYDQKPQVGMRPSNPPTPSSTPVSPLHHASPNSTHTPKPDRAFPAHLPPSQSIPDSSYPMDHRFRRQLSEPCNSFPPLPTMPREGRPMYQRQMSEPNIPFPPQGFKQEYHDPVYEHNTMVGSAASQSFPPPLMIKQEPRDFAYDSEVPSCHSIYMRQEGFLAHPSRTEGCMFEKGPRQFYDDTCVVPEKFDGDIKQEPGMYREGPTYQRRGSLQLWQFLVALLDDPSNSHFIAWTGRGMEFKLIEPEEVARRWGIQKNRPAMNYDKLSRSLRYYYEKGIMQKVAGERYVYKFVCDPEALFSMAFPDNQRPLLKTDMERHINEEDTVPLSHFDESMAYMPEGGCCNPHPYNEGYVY
ELF1, sequence (P32519 whole entry): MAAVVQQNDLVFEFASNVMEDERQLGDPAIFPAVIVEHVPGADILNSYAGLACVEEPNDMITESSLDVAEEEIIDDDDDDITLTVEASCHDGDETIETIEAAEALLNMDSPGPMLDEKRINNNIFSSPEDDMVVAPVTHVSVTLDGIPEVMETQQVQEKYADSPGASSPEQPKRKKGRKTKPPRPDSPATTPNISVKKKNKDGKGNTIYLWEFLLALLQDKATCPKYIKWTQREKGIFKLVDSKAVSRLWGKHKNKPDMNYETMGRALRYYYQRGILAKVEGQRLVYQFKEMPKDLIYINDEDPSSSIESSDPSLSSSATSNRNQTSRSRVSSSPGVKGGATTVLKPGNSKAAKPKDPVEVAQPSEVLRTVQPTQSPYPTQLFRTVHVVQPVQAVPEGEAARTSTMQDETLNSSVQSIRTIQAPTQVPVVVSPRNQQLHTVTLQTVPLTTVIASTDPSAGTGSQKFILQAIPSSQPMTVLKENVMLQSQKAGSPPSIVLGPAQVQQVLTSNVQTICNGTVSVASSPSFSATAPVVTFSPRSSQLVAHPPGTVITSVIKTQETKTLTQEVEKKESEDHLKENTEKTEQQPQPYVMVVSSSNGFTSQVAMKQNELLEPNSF
ETV5, sequence (P41161 whole entry): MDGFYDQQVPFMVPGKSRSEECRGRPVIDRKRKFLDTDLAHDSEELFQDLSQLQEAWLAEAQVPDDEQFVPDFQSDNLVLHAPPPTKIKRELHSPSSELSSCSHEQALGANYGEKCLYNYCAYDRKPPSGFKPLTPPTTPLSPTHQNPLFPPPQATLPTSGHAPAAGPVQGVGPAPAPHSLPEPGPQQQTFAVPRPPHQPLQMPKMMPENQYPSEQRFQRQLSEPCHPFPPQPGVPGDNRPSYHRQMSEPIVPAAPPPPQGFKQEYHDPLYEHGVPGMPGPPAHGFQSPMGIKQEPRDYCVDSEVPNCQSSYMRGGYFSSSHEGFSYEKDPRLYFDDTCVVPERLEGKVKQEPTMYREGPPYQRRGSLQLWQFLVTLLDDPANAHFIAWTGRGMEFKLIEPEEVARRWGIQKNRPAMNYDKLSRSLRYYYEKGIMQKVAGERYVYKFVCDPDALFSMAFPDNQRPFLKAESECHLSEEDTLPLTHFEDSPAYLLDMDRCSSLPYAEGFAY
ELF4, sequence (Q99607 whole entry): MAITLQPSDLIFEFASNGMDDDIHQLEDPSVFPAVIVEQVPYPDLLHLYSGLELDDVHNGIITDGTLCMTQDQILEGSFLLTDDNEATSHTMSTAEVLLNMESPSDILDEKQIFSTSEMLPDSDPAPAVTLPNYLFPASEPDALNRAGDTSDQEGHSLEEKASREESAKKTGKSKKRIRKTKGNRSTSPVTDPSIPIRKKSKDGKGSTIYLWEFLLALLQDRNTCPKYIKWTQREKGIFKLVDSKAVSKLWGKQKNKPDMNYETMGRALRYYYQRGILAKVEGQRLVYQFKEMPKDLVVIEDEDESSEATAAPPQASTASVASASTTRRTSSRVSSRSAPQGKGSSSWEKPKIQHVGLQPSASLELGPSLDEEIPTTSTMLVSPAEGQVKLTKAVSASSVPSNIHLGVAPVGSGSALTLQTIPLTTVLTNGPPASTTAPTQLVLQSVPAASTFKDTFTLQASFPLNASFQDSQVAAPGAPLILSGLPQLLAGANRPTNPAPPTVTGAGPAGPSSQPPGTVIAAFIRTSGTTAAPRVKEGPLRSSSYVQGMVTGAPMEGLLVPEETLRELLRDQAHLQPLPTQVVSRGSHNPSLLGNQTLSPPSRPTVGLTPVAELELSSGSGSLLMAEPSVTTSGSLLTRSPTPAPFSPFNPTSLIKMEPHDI
CRX, sequence (O43186 whole entry): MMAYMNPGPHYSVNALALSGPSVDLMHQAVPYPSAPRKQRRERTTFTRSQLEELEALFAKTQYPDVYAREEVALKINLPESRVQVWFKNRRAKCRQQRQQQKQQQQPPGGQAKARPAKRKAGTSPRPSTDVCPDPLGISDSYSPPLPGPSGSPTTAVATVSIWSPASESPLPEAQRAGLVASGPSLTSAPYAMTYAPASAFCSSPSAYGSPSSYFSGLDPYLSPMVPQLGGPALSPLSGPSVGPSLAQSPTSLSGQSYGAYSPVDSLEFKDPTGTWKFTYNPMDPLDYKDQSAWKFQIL

Regarding CCCCGC, the binding signal is 1.12 fold enrichment (6-mer frequency, TF over GST control) with FLI1; 1.19 fold enrichment (6-mer frequency, TF over GST control) in the test with ELK1; 1.2 fold enrichment (6-mer frequency, TF over GST control) with GABPA; 1.19 fold enrichment (6-mer frequency, TF over GST control) with ERG; 1.27 fold enrichment (6-mer frequency, TF over GST control) in the test with ELF1; 1.26 fold enrichment (6-mer frequency, TF over GST control) with EHF. Besides, the binding signal with SPI1 is 1.11 fold enrichment (6-mer frequency, TF over GST control); with SPIB, 1.19 fold enrichment (6-mer frequency, TF over GST control); in the test with ELK3, 1.06 fold enrichment (6-mer frequency, TF over GST control); with FEV, 1.14 fold enrichment (6-mer frequency, TF over GST control); in the test with ETV5, 1.18 fold enrichment (6-mer frequency, TF over GST control); in the test with SPIC, 1.34 fold enrichment (6-mer frequency, TF over GST control). Besides, the binding signal in the test with ELF4 is 1.24 fold enrichment (6-mer frequency, TF over GST control); with ELK4, 1.36 fold enrichment (6-mer frequency, TF over GST control); with ELF3, 1.29 fold enrichment (6-mer frequency, TF over GST control); in the test with CRX, 1.01 fold enrichment (6-mer frequency, TF over GST control); in the test with ETV1, 1.17 fold enrichment (6-mer frequency, TF over GST control).

Regarding ACAATG, the binding signal in the test with FLI1 was 1.1 fold enrichment (6-mer frequency, TF over GST control); in the test with ELK1, 1.06 fold enrichment (6-mer frequency, TF over GST control); with GABPA, 1.17 fold enrichment (6-mer frequency, TF over GST control); with ERG, 1.14 fold enrichment (6-mer frequency, TF over GST control); with ELF1, 1.15 fold enrichment (6-mer frequency, TF over GST control); with EHF, 1.09 fold enrichment (6-mer frequency, TF over GST control). Besides, the binding signal is 1.06 fold enrichment (6-mer frequency, TF over GST control) in the test with SPI1; 1.16 fold enrichment (6-mer frequency, TF over GST control) with SPIB; 1.08 fold enrichment (6-mer frequency, TF over GST control) in the test with ELK3; 1.08 fold enrichment (6-mer frequency, TF over GST control) in the test with FEV; 1.11 fold enrichment (6-mer frequency, TF over GST control) in the test with ETV5; 1.08 fold enrichment (6-mer frequency, TF over GST control) with SPIC. Besides, the binding signal is 1.13 fold enrichment (6-mer frequency, TF over GST control) with ELF4; 1.16 fold enrichment (6-mer frequency, TF over GST control) in the test with ELK4; 1.17 fold enrichment (6-mer frequency, TF over GST control) with ELF3; 1.07 fold enrichment (6-mer frequency, TF over GST control) in the test with ETV1.
